Test results from PubChem BioAssay AID1239 (SRMLSC, 2008).
About 3,100 (1.6%) of roughly 190,000 compounds were called active. This is one part of a sample in which actives are shown more often than they occur. Rule as the data show it: active = fold change above about 3.3; inconclusive = no clear call, values can overlap the other calls; inactive = below that.

test: activators of NF-kB expression in neurons, primary screen, cell-based, HTS (AID 1239); details: human neuronal cells, NF-kB reporter expression; at 12.5 µM; stronger effect = higher value

Fold change, inactive:
Cc1ccc(S(=O)(=O)N(C)C)cc1NC(=O)c1ccccc1Br 1.05
COc1ccc(C(=O)Nc2ccc(S(=O)(=O)NC(C)C)cc2)cc1 1.12
O=C(Nc1cccc(S(=O)(=O)Nc2ccc(Cl)cc2)c1)c1ccc2c(c1)OCCO2 0.68
Cc1cc(C(=O)NCCCc2ccccc2)no1 1.33
Cc1c(CN2CCCC(C(=O)c3cccc(Cl)c3)C2)c(=O)n(-c2ccccc2)n1C (stereo not drawn) 1.12
CC(C)N1CCC(=NNc2ccc([N+](=O)[O-])cc2S(=O)(=O)N2CCOCC2)CC1 1.19
Cc1ccc(-c2nnc(-c3ccc(NC(=O)c4cccs4)cc3)o2)cc1 1.45
CC(C)(c1ccccc1)c1ccc(OCCN)cc1 1.16
O=C(NCCC1=CCCCC1)C1CCN(Cc2cnn(-c3ccccc3)c2-n2cccc2)CC1 0.8
O=C(CCc1ccccc1)Nc1ccc(NC(=O)C2CCCCC2)nc1 1.04
CCS(=O)(=O)Nc1ccc(C2=NN(C(C)=O)C(c3cccs3)C2)cc1 (stereo not drawn) 1.16
COc1cccc(OCCCN2CCCCCC2)c1 1.08
COc1ccc(-n2nc3c(c2NC(=O)c2ccc(N4C(=O)CCC4=O)cc2)CSC3)cc1 1.2
COc1ccc(OC)c(/C=C/C(=O)OCC(=O)Nc2ccc3c(c2)OCCO3)c1 1
OCCC1CN(Cc2ccc3nsnc3c2)CCN1C1CCCCC1 (stereo not drawn) 0.99
COc1ccc(C(=S)Nc2ccccc2)cc1 1.98
CCOc1ccc(C(C)=O)cc1CSc1nnc(-c2ccncc2)n1CCOC 0.95
O=C(c1ccccc1)N1CCN(C(=O)N2CCCCC2)CC1 1.3
CN(Cc1ccc2nsnc2c1)Cc1nc(Cc2cccc(F)c2)no1 1.05
CCCCCc1ccc(-c2ccc(OCC)cc2)nc1 1.81
COc1cccc(OC)c1C(=O)Nc1ccc(N2CCCCC2)cc1 0.92
CCN(CC)C(=O)C(=O)c1cn(CC(=O)NCc2ccc3c(c2)OCO3)c2ccccc12 1.39
COc1ccc(C)cc1NC(=O)CSc1ccc(Cl)cc1 1.29
O=C(O)CSCC(=O)Nc1ccc(C(F)(F)F)cc1 1.18
COC(c1ccccc1)c1nnc(CCC(=O)N2CCN(CCOc3ccccc3)CC2)o1 (stereo not drawn) 1.23
COc1ccc(OC)c(C(=O)CSc2nnc(-c3cccs3)o2)c1 1.11
CN(CCN1CCOCC1)Cc1nc(-c2ccc3c(c2)OCO3)no1 1.23
CC(C)CC(=O)NC(=S)NCc1ccccc1 1.01
CCCC(=O)Nc1cccc(-c2cn3ccsc3n2)c1 1.3
CCOC(=O)C(C)n1nc(-c2ccccc2)c2ccccc2c1=O (stereo not drawn) 0.91
Cc1ccc(-c2cc(C(=O)N3CCc4ccccc4C3)no2)cc1 1.06
COc1cccc(/C=C/c2ccc3ccccc3n2)c1OC(C)=O 3.13
O=C(NC(=S)Nc1ccc(S(=O)(=O)Nc2ncccn2)cc1)c1cccc(Br)c1 0.92
CN(C)C(CNC(=O)c1cccc(C#N)c1)c1ccco1 (stereo not drawn) 1.15
S=c1[nH]ccn1-c1ccc(Cl)cc1 1.14
Cc1cc(C(C)(C)C)cc(C)c1N 1.01
COc1ccc(-c2cc(C)nc3nc(N)nn23)cc1 1.23
Cc1ccnc(NC(=O)c2ccc(NC(=O)c3ccco3)cc2)c1 1.64
COC(=O)c1ccc(CN2CCC(CO)(Cc3ccc(OC)cc3)CC2)cc1 1.33
O=C(/C=C/c1ccc(Cl)cc1)Nc1ccc(Br)cn1 1.07
O=C(CCC1CCCN(Cc2ccc(O)c(Cl)c2)C1)NCc1ccccc1F (stereo not drawn) 1.07
C/C(=N\Nc1nc(Nc2ccccc2)nc(N2CCOCC2)n1)c1cccs1 0.45
N/C(Cc1ccc([N+](=O)[O-])cc1)=N\OC(=O)C1CCCCC1 1.13
CCn1c(=S)[nH]c2sc3c(c2c1=O)CCCCC3 1.2
COc1ccc(N2C(=O)C(Cc3ccccc3)NC2=S)cc1 (stereo not drawn) 1.19
CC1CN(CCCOc2ccccc2-c2ccccc2)CC(C)O1 (stereo not drawn) 1.16
COc1ccc(C2CC(c3cccs3)=NN2c2ccccc2)cc1 (stereo not drawn) 1.15
Cc1ccccc1NCC(=O)N/N=C\c1ccc([N+](=O)[O-])s1 0.63
O=C(O)Cc1sc(-c2ccc(C(=O)O)cc2)nc1-c1ccccc1 1.21
CN(C)CCCN1C(=O)CSC1c1ccc([N+](=O)[O-])cc1 (stereo not drawn) 1.03
Cc1ccc(S(=O)(=O)N(NC2=NS(=O)(=O)c3ccccc32)C(=O)c2ccccc2)cc1 1.06
O=C(O)c1ccc(N=NN2CCOCC2)cc1 1.3
Cc1cc(C(=O)N/N=C\C(Br)=C\c2ccccc2)c(C)o1 1.27
Cc1nc2ccc(NC(=O)C(F)(F)F)cc2o1 0.91
CC1CCN(C(=S)c2cccc(O)c2)CC1 1.37
C(=N\Nc1ccc2ccccc2n1)/c1ccc2c(c1)OCO2 1.78
Cc1nc2cc(NC(=O)NCc3ccccc3)ccc2o1 1.54
COc1ccc(C2COC(=O)C2=N)c(NC(=O)c2ccccc2)c1 (stereo not drawn) 1.02
CN(NC(=O)c1ccccc1F)c1nc(C(F)(F)F)nc2ccccc12 1.67
CCN(CC)P(=O)(Nc1ccc(SC(F)F)cc1)c1ccc(N(C)C)cc1NC(=O)c1ccco1 (stereo not drawn) 0.57
Oc1ccc(-c2csc(Nc3cccnc3)n2)cc1 3.24
COc1ccc(O)c(C(=O)c2cnc3c(c2)c(-c2ccc(F)cc2)c(C#N)c(=O)n3C)c1 0.93
COc1ccc(OC)c(S(=O)(=O)NCCC(C)C)c1 1.13
Cc1ccc(S(=O)(=O)Nc2nc3ccccc3s2)cc1[N+](=O)[O-] 1.51
CCCn1c(NC(=O)C23CC4CC(CC(O)(C4)C2)C3)nc2ccccc21 0.92
CCN(CC(=O)NCc1cccs1)C(=O)c1ccccc1F 1.01
O=C(c1ccc2ccccc2n1)N1CCN(c2ccccc2Cl)CC1 2.01
Cc1nc(-c2ccc(Cl)cc2)sc1C(=O)CBr 1.42
C/C(=C\C(=O)c1ccc(Br)cc1)N1CCCCC1 1.06
COCCNC(=S)N1CCC(NC(=O)C23CC4CC(CC(C4)C2)C3)CC1 0.98
CC(O)CNCCOc1cccc(Oc2ccccc2)c1 (stereo not drawn) 1.14
O=C(/C=C/c1ccc2c(c1)OCO2)NCc1ccc(F)cc1 1.46
Cc1ccccc1NC(=O)Cn1c(=O)n(CC2CCCO2)c(=O)c2ccccc21 (stereo not drawn) 0.98
COc1ccccc1CNC(=O)c1ccc(SC)cc1OC 1.42
CNC(=O)CSc1nnnn1-c1ccc(C)cc1C 1.23
O=C(O)c1ccccc1-c1ccccc1C(=O)NCc1cccnc1 1.16
NC(=O)Cn1nc([N+](=O)[O-])nc1Oc1ccc(Br)cc1 0.99
CC(C)(C)OC(=O)N/N=C/c1cn(-c2ccccc2)nc1-c1cccnc1 0.46
COc1cc(C(=O)OCc2ccc([N+](=O)[O-])cc2)cc(OC)c1OC 1.05
COc1ccc(S(=O)(=O)N2CCOCC2)cc1NC(=O)CSc1ncnc2ccccc12 1.56
O=C(Nc1nc(-c2ccc(-c3ccccc3)cc2)cs1)c1cnccn1 1.35
CCCC(=O)Nc1ccc(C(=O)NCCCn2ccnc2)cc1 1.01
O=C(Nc1cccc([N+](=O)[O-])c1)Nc1ccc(Cl)cn1 0.9
Cc1ccc(NC(=S)NCc2ccccc2Cl)c(C)c1 0.92

Fold change, active:
Cc1nn2cc(-c3ccc(Cl)cc3)cnc2c1Br 4.06
CCCC(=O)Nc1ccc(C(=O)N/N=C/c2ccc[nH]2)cc1 6.81
O=C(NC(=S)Nc1cccc(-c2ccc(CO)o2)c1)c1cccs1 10.1
Cc1ccc(NC(=O)Nc2ccc3oc(C)nc3c2)cc1 5.03
CCn1c(/C=C/c2ccc([N+](=O)[O-])o2)nc2ccccc2c1=O 4.02
Cc1ccc(-n2c(C)cc(C(=O)CSc3nnc4ccccn34)c2C)cc1 3.7
Cc1ccc(NC(=S)Nc2ncccc2C)c(C)c1 3.74
O=C1/C(=C/c2cccs2)CCc2ccccc21 5.83
COc1ccc(-c2csc(Nc3ccccn3)n2)cc1 7.56
Brc1ccc(-c2nnc(-c3ccccc3)o2)o1 3.89
O=C(c1cc(-c2cccs2)on1)N1CCCCC1 5.06
CCOc1cc(C(=O)N2CCc3cc(OC)c(OC)cc3C2)ccc1OC(F)F 4.22
O=C(Nc1ccc(Br)cn1)c1ccc([N+](=O)[O-])cc1Cl 3.54
O=C(Nc1ccn(Cc2ccccc2)n1)c1n[nH]c([N+](=O)[O-])c1Cl 3.79
Cc1csc(NC(=O)Nc2ccccc2[N+](=O)[O-])n1 3.38
O=C(CSCc1ccccc1)N1CCc2ccccc21 5.86
COc1ccccc1-c1cc(C(=O)N2CCCCC2)no1 6.86
COc1ccc(-c2csc(Nc3ccc(O)cc3)n2)cc1 8.49
Cc1cccc(NC(=O)Nc2ccc3c(c2)OCO3)n1 4.19
